CaV13 ICDI inh – Primary screen for inhibitors of IQ motif and Ca2+-dependent inactivation inhibitor domain binding in CACNA1D, Förster resonance energy transfer in living cells, …; HEK cells, CFP/YFP FRET ICDI-IQ, plate reader, 10 min; percent FRET-ratio fall versus neutral wells; inhibition, % at 12.3 µM; 0.098% of 340,000 active;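 active = mean replicate inhibition of at least 30% and at least 1% of replicates passing that level; inconclusive = only one of the two criteria is met; inactive = neither criterion is met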;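 note: 0% = median of the neutral control wells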
GC-A act – GC-A stimulated cGMP production enhancers – HEK293 GC-A cells, cGMP TR-FRET, EC30 ANP, primary screen. Atrial natriuretic peptide receptor 1 (Homo sapiens), P16066. 0% at EC30 ANP, 100% saturating ANP. activation, % at 10 µM. 0.14% of 370,000 active. AID 1671463, 2021; in the data active = activation above about 40%
NPR2 activator – human GC-B receptor activators, primary screen, HEK293 GC-B cells, cGMP TR-FRET, EC30 CNP; Atrial natriuretic peptide receptor 2 (Homo sapiens), P20594; activation, % at 10 µM; 0% at EC30 CNP, 100% saturating CNP; 0.11% of 370,000 active;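 active = activation at 10 µM reaching about 35% in either raw or pattern-adjusted values, limit read from the data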
Rin1 Abl inh – inhibitors of Rin1-Abl protein binding, primary screen, biochemical, TR-FRET; Tyrosine-protein kinase ABL1 (Homo sapiens) + Ras and Rab interactor 1 (Homo sapiens), …; inhibition, % at 7.35 µM; 0.4% of 360,000 active; in the data active = inhibition above about 5%, passing the limit was not always enough
Active calls of the source: *; u = inconclusive; x = no result shown; + = active, no number; ! = not confirmed by another sample. This is a sample that favours compounds with a hit; in the whole collection about 0.67% have one here.

SMILES	CaV13 ICDI inh	GC-A act	NPR2 activator	Rin1 Abl inh
S=C(c1ccc(-c2ccc(Br)cc2)o1)N1CCOCC1	-2	28	36*	0
O=C(OC12CCCN(C1)/C(=C/c1ccc(Cl)cc1)C2)C1CCCCC1 (stereo not drawn)	x	2	-5	x
Fc1ccccc1CNc1nc(-c2cccnc2)nc2ccccc12	-2	32	36*	1
CCCOc1ccccc1N/C(=N\S(=O)(=O)c1ccc(C)cc1)Nc1nc(C)cc(C)n1	x	45*	54*	-4
O=c1cc(-c2ccc(O)cc2)oc2ccccc12	x	1	-10	-3
CC(=O)Nc1ccc(C(=O)OCC(=O)NCc2cccs2)cc1	-3	-1	68*	2
Cc1cccc(Nc2nc3c(c(=O)n(C)c(=O)n3C)n2Cc2ccccc2)c1	x	53*	47*	-4
O=[N+]([O-])c1ncccc1OCCOc1ccc(Cl)cc1Cl	x	47*	1	x
CC(C)CNc1ncnc2c1sc1nc(N3CCOCC3)c3c(c12)CC(C)(C)OC3	x	42*	39*	-1
CCOC(=O)c1ccccc1NC(=O)COC(=O)c1ccc(OCC(=O)N2CCOCC2)c(OCC)c1	-6	24	35*	6
C[C@H](CO)N1C[C@H](C)[C@@H](CN(C)CC2CCCCC2)Oc2c(NS(=O)(=O)c3cccs3)cccc2C1=O	x	x	x	3
O=C(OCn1ncc(Cl)c(Cl)c1=O)c1ccccc1Cl	-4	43*	33	-2
Cc1c(C=O)c2ccccn2c1C(=O)c1cccs1	32*	5	1	-8
O=C(CSc1nnc(-c2cccnc2)n1-c1ccc(Cl)cc1)Nc1ccc(S(=O)(=O)Nc2nccs2)cc1	x	0	1	x
COc1ccc(C(=O)Nc2ccccc2C(=O)Nc2ccc(C(=O)O)cc2)cc1	3	0	1	-2
CCOC(=O)C1=C(C)N[C@@]2(O)c3ccccc3C(=O)[C@@]12O	-4	1	1	3
O=C1C(=O)N(Cc2ccc(-c3ccccc3)cc2)c2ccc(OC(F)(F)F)cc21	x	-22	-18	x
CCOc1cc(/C=C2\C(=O)ON=C2c2ccccc2)ccc1OC	-17	29	10	1
Cc1ccccc1Cn1cc(CN2[C@H](C)COc3cc(Br)ccc3S2(=O)=O)nn1	x	-4	0	x
COc1ccc(OC)c(S(=O)(=O)N2CCCCC2C(=O)N2CCN(Cc3ccc(F)cc3)CC2)c1 (stereo not drawn)	x	-5	-6	x
CCOc1cc(C(c2c(C)[nH][nH]c2=O)c2c(C)[nH][nH]c2=O)ccc1O	-5	0	2	-6
COc1cc([N+](=O)[O-])cc2sc(NC(=O)C3CC3)nc12	-6	47*	-4	-2
Cc1ccc(CNC(=O)c2cc(C3CC3)nc3c2cnn3C(C)C)cc1	-6	40*	50*	2
Cc1ccccc1NC(=O)CN1CCN(c2nc(-c3ccccc3)cs2)CC1	x	0	3	x
Cn1cc(-c2coc3c(C(=O)NCc4cccnc4)cccc23)cn1	-11	-4	4	1
SMILES	CaV13 ICDI inh	GC-A act	NPR2 activator	Rin1 Abl inh
C#CCNC(=O)C[C@@H]1C(=O)N(Cc2ccc(OC)cc2)C2=CCN(C(=O)OC(C)(C)C)C[C@]21C(=O)OCC	x	0	0	x
CCOC(=O)c1cc(-c2ccc(F)cc2)nc2c1c(=O)[nH]c(=O)n2Cc1ccccc1	-7	37	43*	3
Cc1cccc(NC(=O)N2CCC(N(C)CCC(C)C)CC2)c1	x	3	-1	x
Cn1c(=O)oc2cc(S(=O)(=O)N3CCN(CCO)CC3)ccc21	x	4	-3	x
COc1ccc(S[C@]2(C(=O)N3CCCC3)CC(=O)N(P(=O)(OC)OC)[C@@H]2c2ccc(OC)cc2)cc1	x	-1	-1	x
Cc1cccn2c(=O)c3cc(C(=O)NCc4ccco4)c(=N)n(CCc4ccccc4)c3nc12	39*	9	-2	-5
O=c1[nH]c(=O)c2nc(-c3ccc(Cl)cc3)cnc2[nH]1	100*	2	-7	1
Nc1ccc(N)c(C(=O)O)c1	x	x	x	13*
Cc1nn(-c2ccccc2)c2sc(C(=O)NCc3ccc4c(c3)OCO4)cc12	x	5	-3	x
Cc1cc(-n2c(=O)c(C#N)cc3c(=O)n4cccc(C)c4nc32)no1	43*	10	-7	-2
O=C1C=C(O)c2cccc(O)c2C1=O	x	2	-7	-3
CC(C)n1cc(/C=C(\C#N)S(=O)(=O)c2ccccc2)c2ccccc21	-7	37	51*	3
O=C(CCc1ccccc1)N[C@H]1[C@@H](OC(=O)c2ccco2)CCC[C@]12C(=O)N(Cc1ccccc1)c1ccccc12	x	-4	-7	x
CCOc1cccc2sc(N(CCN(C)C)C(=O)c3cc4ccccc4cc3OC)nc12	-4	-11	-14	-2
Cc1ccc(N2C(=O)c3cccc4c([N+](=O)[O-])ccc(c34)C2=O)c2cccnc12	-4	4	41*	-1
Nc1c(C(=O)Nc2ccccc2)sc2nc(N3CCOCC3)c3c(c12)CCCC3	-9	22	11	-9
CC(=O)N(c1ccccc1)c1nc(/C=C/C(=O)Nc2c(C)cc(C)cc2C)cs1	-6	40*	43*	-3
CN(CCCC1CCCC1)C(=O)CCc1nnc(-c2ccccc2)o1	-6	-5	1	0
CC(=O)CC[C@@H]1CC[C@]2(CCCN(C(=O)c3ccc4ccccc4n3)C2)O1	x	0	-3	x
COc1cccc(CNc2ncnc3ccc(-c4c(C)noc4C)cc23)c1	-6	51*	56*	0
Cc1cc(C)cc(NC(=O)NCCCN2CCN(c3ccc(F)cc3)CC2)c1	x	-3	-3	x
COC(=O)[C@H](C(C)C)N(CCCc1cn(Cc2ccccc2)nn1)S(=O)(=O)c1ccccc1Br	x	-1	8	x
COC(=O)c1nn(-c2ccccc2)c(Sc2ccc(C)cc2)c1/C=N/O	x	56*	-9	1
COc1cccc(-c2ccc3ncnc(NCc4cccc(C)c4)c3c2)c1	-6	6	12	0
O=C1CCCN1CCCNc1nc2c(S(=O)(=O)c3ccccc3)nnn2c2ccc(Cl)cc12	-7	36	48*	-1
Cn1c(=O)c2c(nc(-n3ccnc3)n2C)n(C)c1=O	x	8	7	4
CCNc1nc2c(c(=O)n(Cc3ccccc3)c(=O)n2C)n1Cc1ccccc1	x	40	40*	-1
CCC(C)Nc1nc2c(c(=O)n(C)c(=O)n2C)n1Cc1ccc(Cl)cc1 (stereo not drawn)	-5	42*	48*	0

High-throughput results (PubChem BioAssay)
